Hits are enriched below; roughly 0.47% of the tested compounds scored in any of these assays.
UDG counterscr: UDG inhibition counter-screen; 91,000 tested, 0.14% active; FRET deamination/UDG coupled assay, UDG read, 4 h; Potency, µM (series often up to 115 µM), for inactives: at the highest dose activity change, negative = inhibition, usual class: inhibitors; AID 1347430; also: nearly all actives have a fitted effect of over 65% in size
AID inh: inhibitors of human activation induced cytidine deaminase; AID 1347428; Q9GZX7; Potency, µM (top dose mostly 115 µM), hits mostly inhibitors; 91,000 tested, 0.32% active; AID deamination FRET fluorescence, UDG-coupled, 4 h; also: nearly all actives have a fitted effect of over 25% in size
Target sequence (Q9GZX7 whole entry, looked up): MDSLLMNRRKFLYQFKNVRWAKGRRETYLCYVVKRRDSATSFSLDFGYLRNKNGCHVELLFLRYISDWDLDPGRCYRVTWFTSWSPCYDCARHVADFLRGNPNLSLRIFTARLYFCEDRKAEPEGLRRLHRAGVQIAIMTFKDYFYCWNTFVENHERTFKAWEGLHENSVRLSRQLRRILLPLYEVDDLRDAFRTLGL
Active calls of the source: *; i = inactive; ? = inconclusive; [ ] = another dose, or the depositor's remark. Calls follow the shape of the dose curve; as a rule, active = well fitted curve in the direction sought with a large enough effect; inconclusive = small, poorly fitted or top-dose-only effect, or another doubt; inactive = no such curve, though single readings can be large; an effect the other way counts as inactive or inconclusive. % is scaled to controls: 0 for no effect and ±100 for the full control effect; potency is read from the fitted curve at half-maximal effect.

SMILES	UDG counterscr	AID inh
COc1ccc2[nH]c(C(=O)NCc3ccco3)cc2c1	10%	i
Cc1ccc(CN(C(=O)COc2ccc(Cl)cc2Cl)C2CCS(=O)(=O)C2)o1 (stereo not given)	-12%	i
CC(Sc1cc(Cl)ccc1Cl)C(=O)NC(C)c1ccccn1 (stereo not given)	-7%	i
CCN(CC)c1ccc(C=Nc2ccc(Nc3ccccc3)cc2)cc1	-1%	i
Cc1ccc(Cn2ccnc2SCC(=O)Nc2ccc3c(c2)OCO3)cc1	?	79µM*
Cc1ccsc1CNC(=O)/C=C/c1ccncc1	-5%	i
Cc1ccc(C)c(CNC(=O)C2CCCCN2S(=O)(=O)c2ccc(F)cc2)c1 (stereo not given)	?	i
Oc1ccc(NCc2ccccc2OCc2ccc(Cl)cc2)cc1	-11%	32µM*
COc1ccccc1C(=O)Nc1ccc(NC(=O)c2cccs2)cc1	-13%	?
NS(=O)(=O)c1ccc(N/N=C/c2sc(Nc3ccccc3)nc2Cl)c([N+](=O)[O-])c1	-6%	i
O=C(NCc1cccs1)c1ccc2c(=O)n3nc(Nc4ccccc4)sc3nc2c1	0%	i
Oc1ccc(NCc2ccc(OCc3ccccc3Cl)cc2)cc1	79µM*	35µM*
COc1cccc(CNC(=O)c2oc3c(c2C)-c2nn(Cc4cccc(Cl)c4)cc2CC3)c1OC	-16%[57.5 µM]	79µM*
CCCCN(CC)CCNC(=O)c1cc2c(-c3ccc(Cl)cc3)nn(C)c2s1	-29%	89µM*
Cc1ccc(C)c(N2CCN(CCCNC(=O)c3ccc4nc(N5CCCCC5)sc4c3)CC2)c1	-11%	40µM*
COc1cccc(CNC(=O)CC(c2ccc(C)cc2)N2Cc3ccccc3C2=O)c1 (stereo not given)	2%	?
CC(C)(C)C1CCc2nc(SCC(N)=O)c(C#N)c(C(F)(F)F)c2C1 (stereo not given)	79µM*	?
CCn1nc(C(=O)OC(C)C(=O)c2ccc(C(C)(C)C)cc2)c2ccccc2c1=O (stereo not given)	7%	i
Cc1cc(C)cc(C(=O)c2c(-c3ccccc3)cc3ccccn23)c1	-12%	i
COc1cccc(CNC(=O)c2oc3c(c2C)-c2nn(Cc4cccc(Cl)c4)cc2CC3)c1	-18%[57.5 µM]	?
CC1(C)CCC2=C(O1)c1ccccc1C(=O)C2=O	-12%	7.9µM*
CC(C)(Sc1ccc(CCN(CCCCC2CCCCC2)C(=O)NC2CCCCC2)cc1)C(=O)O	0%	89µM*
CC(Sc1nc(CN2CCOCC2)nc2ccccc12)C(=O)c1ccccc1 (stereo not given)	2%	i
CCn1c2ccccc2c2cc(NC(=O)COc3cc(C)ccc3C)ccc21	?	i
C=Cc1ccc(CSc2nc(-c3ccc(C)cc3)nc3c2Cc2c(CO)cnc(C)c2O3)cc1	6%	32µM*
SMILES	UDG counterscr	AID inh
CC(C)CN(CC(C)C)CC(O)Cn1cc(/C=C/C(=O)c2ccccc2)c2ccccc21 (stereo not given)	-16%	?
Oc1ccc(N=Cc2ccccc2OCc2ccccc2)cc1	?	14µM*
CCn1cc(S(=O)(=O)c2ccc(C)cc2C)c(=O)c2cc(F)c(N3CCCC3)cc21	?	22µM*
Cc1ccc(CSC2=Nc3ccccc3C3=NC(CCC(=O)NCc4cccs4)C(=O)N23)c(C)c1 (stereo not given)	18%	i
COc1cccc(C(=O)/C=C/c2ccc(Br)cc2)c1	-4%	i
CCOC(=O)c1c(-c2ccc(OC)cc2)oc2ccc(OCc3ccc(F)cc3F)cc12	-5%[57.5 µM]	i
CCCN(CCC)CC(O)Cn1cc(/C=C/C(=O)c2ccc(C)cc2)c2ccccc21 (stereo not given)	-15%	35µM*
Cc1ccc(CNC(=O)c2c[nH]n3c(=O)c(Cc4ccc(F)cc4Cl)c(C)nc23)cc1	-7%	71µM*
COCCNC(=O)c1ccc2c(c1)N(Cc1c(F)cccc1Cl)C(=O)c1ccccc1S2	-11%	i
CCCCCc1ccc(-c2ccc(C(=O)O)cc2)cc1	-6%	i
COc1ccccc1C(=O)Nc1ccc(C(=O)OCc2cc(=O)n3nc(C4CC4)sc3n2)cc1	-10%	i
COc1ccc(CNC(=O)c2cnn3c(C)c(Cc4c(F)cccc4Cl)c(C)nc23)cc1	-17%	35µM*
CCc1ccc(-c2nc3c(c(SCc4ccccc4)n2)Cc2c(CO)cnc(C)c2O3)cc1	-7%	i
CCOC(=O)C1=C(C)NC(=O)NC1c1cn(-c2ccccc2)nc1-c1ccc(OCC)cc1 (stereo not given)	-16%	?
Cc1ccc(C)c(-c2ccc(=O)n(Cc3ccc(F)cc3Cl)n2)c1	?	32µM*
CC(=O)Nc1ccc(NC(=O)COC(=O)Cc2cccc3ccccc23)cc1	-5%	i
CCCCCSc1nc2sc3c(c2c(=O)n1-c1ccccc1)CCN(C(C)=O)C3	-22%	25µM*
Cc1ccc(C)c(CSc2ccc3nnc(CCNS(=O)(=O)c4ccccc4)n3n2)c1	25%	?
COc1cc(C2SCCS2)ccc1OC(=O)c1ccc2ncsc2c1	-1%	i
COc1ccc2c(c1)C(O)(CC(=O)c1ccc(F)cc1)C(=O)N2 (stereo not given)	7%	i
CCc1ccccc1NC(=O)CCC(=O)c1ccc2c(c1)CCC2	-5%	i
CCOC(=O)c1cccc(NC(=O)c2oc3c(c2C)-c2[nH]ncc2CC3)c1	-20%[57.5 µM]	?
N#C/C(=C\c1ccc(OC(=O)C2CC2)cc1)C(=O)Nc1cccc(C(F)(F)F)c1	1%	i
N#Cc1nc(COc2ccc3c(c2)OCO3)oc1NC1CCCCC1	6%	i
COc1cccc(Cn2cc(C(=O)c3ccc(Cl)cc3)c(=O)c3ccccc32)c1	-15%	28µM*
SMILES	UDG counterscr	AID inh
CCn1cc2nc(SCc3cccc(C(F)(F)F)c3)n(Cc3ccc(Cl)cc3)c(=O)c2n1	-29%	25µM*
CCN(CC)c1ccc(C(=O)NCc2ccc3c(c2)CCN3C(=O)c2ccccc2)cc1	19%	i
C(=Nc1ccccc1)c1ccccc1OCc1ccccc1	-6%	i
CCCCCC(C)NC(=O)Nc1cc(C(F)(F)F)ccc1Cl (stereo not given)	1%	i
Cc1ccc(CC2CC(=O)N(c3ccc4ccccc4n3)C2=O)cc1 (stereo not given)	2%	i
C/C(=N\O)c1ccc(OCC(O)CNC(C)C)cc1 (stereo not given)	2%	i
CSc1cccc(NC(=O)c2cccc(Cl)c2Cl)c1	-6%	i
CN(C)c1cccc(C(=O)OCC(=O)N2c3ccccc3Sc3ccccc32)c1	0%	i
COc1cc(/C=C(/C#N)C(=O)c2ccccc2)cc(Br)c1O	8%	i
CC(C)n1c(SCc2nc3ccccc3c(=O)[nH]2)nnc1-c1ccco1	37%	i
CCCCSCCCNC(=O)C1CCN(Cc2nc(-c3ccc(CC)cc3)oc2C)CC1	89µM*	?
N#Cc1ccccc1OCc1ccccc1	0%	i
COc1cc(OC)c(N(C)C(=O)c2cc3c(s2)-c2ccccc2OC3)cc1Cl	-6%	i
CCN1c2ccccc2-n2cccc2C12CCN(C(=O)Nc1ccccc1Br)CC2	-7%	i
COc1ccc(S(=O)(=O)N2CCn3cccc3C2c2ccc(C)cc2)cc1C (stereo not given)	79µM*	i
COc1ccc(C(=O)Nc2ccc(NC(=O)c3cccs3)cc2)cc1OC	-19%	63µM*
COc1cccc(C(=O)N(Cc2ccc(C)o2)C2CCS(=O)(=O)C2)c1 (stereo not given)	6%	i
CC(C)C(=O)Nc1ccc(Cl)cc1F	-2%	i
Cc1ccc2c(c1)N(C(=O)Cn1c(=O)n(CC(=O)N3CCCCC3)c(=O)c3sccc31)CCO2	-2%	i
